For test [1], the target named is Glucocorticoid receptor (Homo sapiens) (UniProt P04150). The test can be described thus: ATG_GR_TRANS: Attagene TRANS-FACTORIAL HepG2 Assay for human Glucocorticoid Receptor (GR) (AID 2282978; active = hit-call score of the fitted dose curve at least 0.9, where 1 is the maximum;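 note: activators score as hits since higher reporter transcript over DMSO is fitted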). Particulars: HepG2 Attagene TRANS GR reporter, mRNA transcription. A digest of the protocol:
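After 24 h incubation with test chemical, transfected HepG2 cells were lysed for RNA; reporter cDNA was amplified, FAM-labelled, HpaI-digested and sized on a capillary analyser. Signal gain relative to DMSO was scored.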

Test [2] concerns the target Oxysterols receptor LXR-alpha (Homo sapiens) (UniProt Q13133). The test can be described thus: ATG_LXRa_TRANS: Attagene TRANS-FACTORIAL HepG2 Assay for human Liver X Receptor alpha (LXRa) (AID 2282980; active = hit-call score of the fitted dose curve at least 0.9, where 1 is the maximum). Conditions: HepG2 Attagene TRANS reporter, LXRa transactivation. A digest of the protocol: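 Chemical-induced reporter mRNA measured by RT-PCR with fluorescent labelling and capillary electrophoresis after 24 h dosing of transiently transfected HepG2 cells expressing exogenous NR-Gal4 chimeras; increases scored against DMSO baseline.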

Test [3] has as its target Oxysterols receptor LXR-beta (Homo sapiens) (UniProt P55055). Briefly: ATG_LXRb_TRANS: Attagene TRANS-FACTORIAL HepG2 Assay for human Liver X Receptor beta (LXRb) (AID 2282981; active = hit-call score of the fitted dose curve at least 0.9, where 1 is the maximum). Particulars: HepG2 Attagene TRANS GAL4-LXRb reporter, mRNA. A digest of the protocol:
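Readout: fluorescent reporter mRNA fragments resolved by capillary electrophoresis after RT-PCR. System: transiently transfected human HepG2, exogenous LXRb-Gal4 chimera driving GAL4-UAS reporter, 24 h dosing. Activity fitted upward against DMSO baseline.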

The target in test [4] is Hepatocyte nuclear factor 4-alpha (Homo sapiens) (UniProt P41235). Briefly: ATG_HNF4a_TRANS: Attagene TRANS-FACTORIAL HepG2 Assay for human Hepatocyte Nuclear Factor 4 alpha (HNF4a) (AID 2282982; active = hit-call score of the fitted dose curve at least 0.9, where 1 is the maximum). Particulars: HepG2 HNF4a transactivation reporter, mRNA readout. A digest of the protocol:
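Transient MRTU transfection of HepG2, 24 h dosing. Readout: reporter mRNA via RT-PCR + capillary electrophoresis, fluorescence; activity fit upward relative to DMSO control.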

The nature of test [5]: ATG_M_32_TRANS: Attagene TRANS-FACTORIAL HepG2 Assay for M32 Transcription Factor (Internal Marker) (AID 2282984; active = hit-call score of the fitted dose curve at least 0.9, where 1 is the maximum;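 note: transcript level of a background control reporter unit measured by RT-PCR and capillary electrophoresis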). Particulars: HepG2 Attagene TRANS M32 internal marker reporter. A digest of the protocol: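 Read-out: fluorescent reporter cDNA fragments resolved by capillary electrophoresis after RT-PCR of total RNA. Transfected HepG2 cells were exposed to chemical for 24 h. Activity scored in the positive direction relative to DMSO.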

The target of test [6] is Nuclear receptor subfamily 4 group A member 2 (Homo sapiens) (UniProt P43354). The test can be described thus: ATG_NURR1_TRANS: Attagene TRANS-FACTORIAL HepG2 Assay for human Nuclear Receptor Related Protein 1 (NURR1) (AID 2282985; active = hit-call score of the fitted dose curve at least 0.9, where 1 is the maximum). Conditions: HepG2 Attagene TRANS reporter, mRNA readout. A digest of the protocol:
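Read-out: reporter mRNA induction by RT-PCR plus capillary electrophoresis with fluorescence detection, after 24 h dosing of transfected HepG2 cells. Exogenous NR-Gal4 chimera activity drives GAL4-UAS reporter; activity fitted upward versus DMSO.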

Test [7] deals with Transcriptional activator Myb (Homo sapiens) (UniProt P10242). The test can be described thus: ATG_Myb_CIS: Attagene CIS-FACTORIAL HepG2 Assay for human Myeloblastosis (Myb) Proto-Oncogene Transcription Factor (AID 2282986). Conditions: HepG2 Attagene CIS-FACTORIAL Myb reporter transcription; actives raise or lower the signal. A digest of the protocol:
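After 24 h of compound dosing, total RNA from transfected HepG2 cells is reverse-transcribed and the reporter sequences amplified, labeled and separated by capillary electrophoresis. Values come from bidirectional fitting against DMSO.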

Test [8] concerns the target Nuclear respiratory factor 1 (Homo sapiens) (UniProt Q16656). Briefly: ATG_NRF1_CIS: Attagene CIS-FACTORIAL HepG2 Assay for human Nuclear Respiratory Factor 1 (NRF1) Orphan Gene (AID 2282987). Conditions: HepG2 NRF1 cis-element reporter, Attagene multiplex; actives raise or lower the signal. A digest of the protocol: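 Measured: fluorescent reporter-specific RT-PCR products from transfected HepG2 cells, separated by capillary electrophoresis. Exposure lasted 24 h. Analysis used bidirectional curve fitting with DMSO as negative control.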

Test [9] in a line: ATG_NFI_CIS: Attagene CIS-FACTORIAL HepG2 Assay for human Nuclear Factor I (NFI) (AID 2282989). Conditions: HepG2 cis-regulatory reporter, NFI response element transcription; actives raise or lower the signal. A digest of the protocol:
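Reporter transcription driven by endogenous transcription factors in HepG2 cells; 24 h treatment. Quantitation by labelled RT-PCR fragments on capillary electrophoresis, gain- or loss-of-signal relative to DMSO.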

For test [10], the target named is Myc proto-oncogene protein (Homo sapiens) (UniProt P01106). The test can be described thus: ATG_Myc_CIS: Attagene CIS-FACTORIAL HepG2 Assay for human Myelocytomatosis (Myc) Proto-Oncogene Transcription Factor (AID 2282990). Particulars: HepG2, Attagene cis-reporter transcription factor activity; actives raise or lower the signal. A digest of the protocol:
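Read-out: fluorescent reporter mRNA fragments resolved by capillary electrophoresis after RT-PCR. Human HepG2 liver cells carried transfected cis-element reporter units and were dosed for 24 h. Gain or loss of signal fitted relative to DMSO baseline.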

Test [11] is described as follows: ATG_NF_kB_CIS: Attagene CIS-FACTORIAL HepG2 Assay for human Nuclear Factor Kappa B (NF-kB) (AID 2282991). Particulars: HepG2 Attagene cis-factorial NF-kB reporter mRNA; actives raise or lower the signal. A digest of the protocol:
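Fluorescence of labelled RT-PCR products separated by capillary electrophoresis gives reporter mRNA levels from transfected HepG2 cells exposed 24 h; values are fitted in both directions relative to DMSO.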

The nature of test [12]: ATG_NRF2_ARE_CIS: Attagene CIS-FACTORIAL HepG2 Assay for human Nuclear Factor Erythroid 2 Related Factor 2 (NFR2) response to Antioxidant Response Elements (ARE) (AID 2282992). Particulars: HepG2 Attagene ARE/NRF2 reporter, transcription factor activity; actives raise or lower the signal. A digest of the protocol:
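Endogenous transcription factor activity in human liver HepG2 cells is tracked via a cis-element-driven reporter within a multiplexed set. mRNA induction is read by RT-PCR and capillary electrophoresis after 24 h, with DMSO as baseline.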

The nature of test [13]: ATG_Oct_MLP_CIS: Attagene CIS-FACTORIAL HepG2 Assay for human Octamer-Binding Transcription Factor (Oct) (AID 2282993). Particulars: HepG2 Attagene cis-factorial Oct reporter, mRNA; actives raise or lower the signal. A digest of the protocol: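 Transfected HepG2 cells, 24 h treatment. Reporter mRNA quantified by RT-PCR–capillary electrophoresis; bidirectional fitting against DMSO.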

The target in test [14] is Cellular tumor antigen p53 (Homo sapiens) (UniProt P04637). The test can be described thus: ATG_p53_CIS: Attagene CIS-FACTORIAL HepG2 Assay for human p53 Transcription Factor (AID 2282994). Particulars: HepG2 p53 cis-element reporter, Attagene mRNA; actives raise or lower the signal. A digest of the protocol:
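Steps: transfect HepG2 with multiplexed cis reporter constructs; dose chemicals 24 h; extract RNA, reverse-transcribe, PCR-amplify reporter sequences; FAM-label, HpaI-digest, resolve fragments by CE. Activity fitted both directions relative to DMSO.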

Test [15] is described as follows: BSK_3C_TissueFactor: BioMAP Diversity Plus: 3C Assay for Tissue Factor Biomarker Activity (AID 2282997). Particulars: BioMAP 3C HUVEC, tissue factor biomarker readout; actives raise or lower the signal. A digest of the protocol: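 Tissue factor on primary human umbilical vein endothelium was read by ELISA 24 h after dosing, gain or loss relative to DMSO. Cytotoxicity ran alongside via SRB (0.1%, TCA-fixed, 560 nm).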

Test [16] can be described thus: BSK_3C_uPAR: BioMAP Diversity Plus: 3C Assay for Urokinase-type plasminogen activator receptor (uPAR) Biomarker Activity (AID 2282998). Conditions: BioMAP 3C HUVEC, uPAR biomarker ELISA; actives raise or lower the signal. A digest of the protocol: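 Readout: ELISA for surface uPAR. System: human umbilical vein endothelial primary cells, 24 h after chemical exposure. Analysis: bidirectional fit, DMSO baseline.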

For test [17], the target named is Bile acid receptor (Homo sapiens) (UniProt Q96RI1). The test can be described thus: ATG_FXR_TRANS: Attagene TRANS-FACTORIAL HepG2 Assay for Farnesoid X Receptor (FXR) (AID 2282979; active = hit-call score of the fitted dose curve at least 0.9, where 1 is the maximum;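 note: hits raise reporter mRNA above DMSO so AC50 marks FXR activation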). Conditions: HepG2 Attagene TRANS FXR-GAL4 reporter transcription. A digest of the protocol: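 Reporter transcripts from transfected HepG2 cells were measured 24 h after dosing, using RT-PCR with capillary electrophoresis of 6-FAM-labelled fragments. The read-out reflects activity of exogenous FXR-Gal4 chimera on GAL4-UAS units, with induction relative to DMSO.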

A short description of test [18]: ATG_M_06_TRANS: Attagene TRANS-FACTORIAL HepG2 Assay for M06 Transcription Factor (Internal Marker) (AID 2282983; active = hit-call score of the fitted dose curve at least 0.9, where 1 is the maximum). Conditions: HepG2 Attagene TRANS M06 internal marker reporter. A digest of the protocol: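 Background-control reporter readout: after 24 h chemical exposure of transiently transfected HepG2 (GAL4-UAS reporter units), mRNA quantified by RT-PCR with fluorescent labeling and capillary electrophoresis. Gain-of-signal fitting against DMSO baseline.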

In test [19] the target is Estrogen-related receptor gamma (Homo sapiens) (UniProt P62508). The test can be described thus: ATG_ERRg_TRANS: Attagene TRANS-FACTORIAL HepG2 Assay for human Estrogen-Related Receptor gamma (ERRg) (AID 2282977; active = hit-call score of the fitted dose curve at least 0.9, where 1 is the maximum;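 note: hits increase reporter signal over DMSO so potencies reflect activators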). Particulars: HepG2 Attagene TRANS reporter, ERRg transactivation. A digest of the protocol: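 Readout: fluorescent reporter-mRNA fragments resolved by capillary electrophoresis after RT-PCR and HpaI cut. Cells: transiently transfected HepG2 carrying GAL4-UAS reporters driven by exogenous NR-Gal4 chimeras, dosed 24 h. Activity fitted upward relative to DMSO baseline.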

Where “and” joins values, the source holds several entries; their conditions need not be identical. Identical values can stand only once. Records with an inconclusive call do not appear. Calls of active or inactive are those of the source. Rule for the calls, unless noted: active = hit-call score of the fitted dose curve at least 0.9, where 1 is the maximum; inactive = score below 0.9.

By AC50 is commonly meant the midpoint of the concentration-response curve, whichever way the signal moves.

Sequence of Oxysterols receptor LXR-alpha (Homo sapiens) (Q13133 whole entry, looked up, the tested form may be a part): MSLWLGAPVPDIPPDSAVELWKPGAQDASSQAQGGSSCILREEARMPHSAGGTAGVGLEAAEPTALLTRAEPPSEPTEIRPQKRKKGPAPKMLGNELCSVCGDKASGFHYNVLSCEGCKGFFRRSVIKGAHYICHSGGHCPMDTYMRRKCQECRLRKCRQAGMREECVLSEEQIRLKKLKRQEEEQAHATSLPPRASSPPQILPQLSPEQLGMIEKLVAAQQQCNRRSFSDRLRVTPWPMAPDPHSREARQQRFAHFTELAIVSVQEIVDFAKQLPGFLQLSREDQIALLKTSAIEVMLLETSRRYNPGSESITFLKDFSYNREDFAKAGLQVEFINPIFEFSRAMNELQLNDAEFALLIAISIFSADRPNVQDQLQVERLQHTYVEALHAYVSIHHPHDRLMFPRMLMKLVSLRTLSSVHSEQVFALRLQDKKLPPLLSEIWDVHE
Sequence of Oxysterols receptor LXR-beta (Homo sapiens) (P55055 whole entry, looked up, the tested form may be a part): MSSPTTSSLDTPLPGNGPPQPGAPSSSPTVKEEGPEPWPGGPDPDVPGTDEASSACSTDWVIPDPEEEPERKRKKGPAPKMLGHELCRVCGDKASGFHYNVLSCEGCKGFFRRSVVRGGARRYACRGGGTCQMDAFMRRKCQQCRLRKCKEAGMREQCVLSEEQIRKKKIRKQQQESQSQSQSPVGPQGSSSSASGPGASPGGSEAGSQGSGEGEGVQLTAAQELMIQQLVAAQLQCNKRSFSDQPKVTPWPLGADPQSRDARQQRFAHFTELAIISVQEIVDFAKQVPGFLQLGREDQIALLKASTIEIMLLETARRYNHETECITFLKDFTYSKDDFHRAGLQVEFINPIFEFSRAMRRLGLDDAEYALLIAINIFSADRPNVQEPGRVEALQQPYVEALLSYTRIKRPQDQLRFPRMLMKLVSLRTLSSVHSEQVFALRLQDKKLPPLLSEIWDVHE
Sequence of Hepatocyte nuclear factor 4-alpha (Homo sapiens) (P41235 whole entry, looked up): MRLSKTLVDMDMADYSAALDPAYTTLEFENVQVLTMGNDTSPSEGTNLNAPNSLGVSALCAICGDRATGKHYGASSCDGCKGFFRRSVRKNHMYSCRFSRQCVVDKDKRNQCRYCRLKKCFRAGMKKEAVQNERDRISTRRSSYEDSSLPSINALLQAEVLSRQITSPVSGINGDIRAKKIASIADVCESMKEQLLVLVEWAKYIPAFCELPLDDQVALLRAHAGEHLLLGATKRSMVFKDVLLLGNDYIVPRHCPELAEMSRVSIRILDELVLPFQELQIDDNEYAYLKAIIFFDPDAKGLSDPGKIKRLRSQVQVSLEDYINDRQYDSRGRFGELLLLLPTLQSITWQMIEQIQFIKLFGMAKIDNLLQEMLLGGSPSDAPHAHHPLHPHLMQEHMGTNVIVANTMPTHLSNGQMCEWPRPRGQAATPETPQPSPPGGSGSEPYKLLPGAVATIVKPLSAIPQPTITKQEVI
Sequence of Nuclear respiratory factor 1 (Homo sapiens) (Q16656 whole entry, looked up): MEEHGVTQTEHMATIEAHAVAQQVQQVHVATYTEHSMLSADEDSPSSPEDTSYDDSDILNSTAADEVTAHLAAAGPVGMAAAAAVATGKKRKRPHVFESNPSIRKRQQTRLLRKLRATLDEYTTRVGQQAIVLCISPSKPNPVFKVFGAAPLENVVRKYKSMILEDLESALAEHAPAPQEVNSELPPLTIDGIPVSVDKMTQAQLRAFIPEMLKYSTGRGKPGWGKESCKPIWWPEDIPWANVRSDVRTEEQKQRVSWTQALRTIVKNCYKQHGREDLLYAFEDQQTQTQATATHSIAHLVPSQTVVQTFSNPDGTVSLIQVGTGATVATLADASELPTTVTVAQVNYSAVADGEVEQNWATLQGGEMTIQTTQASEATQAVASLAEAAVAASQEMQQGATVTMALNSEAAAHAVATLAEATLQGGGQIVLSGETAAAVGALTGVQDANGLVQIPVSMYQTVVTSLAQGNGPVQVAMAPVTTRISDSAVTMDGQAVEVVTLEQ
Sequence of Nuclear receptor subfamily 4 group A member 2 (Homo sapiens) (P43354 whole entry, looked up, the tested form may be a part): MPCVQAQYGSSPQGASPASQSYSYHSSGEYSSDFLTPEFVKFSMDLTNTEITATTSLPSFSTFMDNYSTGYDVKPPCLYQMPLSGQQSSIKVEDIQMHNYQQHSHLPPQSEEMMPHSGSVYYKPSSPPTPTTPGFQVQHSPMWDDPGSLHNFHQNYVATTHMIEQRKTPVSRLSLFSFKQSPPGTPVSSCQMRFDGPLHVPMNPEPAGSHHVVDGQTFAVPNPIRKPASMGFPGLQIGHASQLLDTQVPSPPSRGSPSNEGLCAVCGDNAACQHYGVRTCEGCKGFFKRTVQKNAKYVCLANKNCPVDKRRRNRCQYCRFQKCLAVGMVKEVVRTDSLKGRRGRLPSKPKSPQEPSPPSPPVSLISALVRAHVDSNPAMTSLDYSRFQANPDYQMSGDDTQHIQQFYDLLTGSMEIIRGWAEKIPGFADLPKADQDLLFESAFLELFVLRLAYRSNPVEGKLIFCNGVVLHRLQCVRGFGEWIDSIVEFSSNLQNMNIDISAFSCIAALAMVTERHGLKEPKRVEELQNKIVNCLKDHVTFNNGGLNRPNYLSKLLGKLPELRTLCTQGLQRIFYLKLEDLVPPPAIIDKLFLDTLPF
Sequence of Myc proto-oncogene protein (Homo sapiens) (P01106 whole entry, looked up, the tested form may be a part): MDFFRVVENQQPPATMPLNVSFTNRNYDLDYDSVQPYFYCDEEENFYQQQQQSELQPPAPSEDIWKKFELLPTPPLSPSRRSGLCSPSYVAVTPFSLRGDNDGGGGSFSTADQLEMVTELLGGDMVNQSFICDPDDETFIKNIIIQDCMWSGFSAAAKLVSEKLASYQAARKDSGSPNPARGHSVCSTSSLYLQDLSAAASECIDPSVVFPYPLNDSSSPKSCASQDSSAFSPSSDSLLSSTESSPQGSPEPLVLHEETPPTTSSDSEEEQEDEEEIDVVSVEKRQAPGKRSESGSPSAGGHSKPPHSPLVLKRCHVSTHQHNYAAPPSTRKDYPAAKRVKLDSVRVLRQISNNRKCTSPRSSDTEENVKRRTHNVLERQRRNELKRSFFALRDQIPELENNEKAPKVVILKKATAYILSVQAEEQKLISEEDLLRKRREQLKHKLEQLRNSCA
Sequence of Estrogen-related receptor gamma (Homo sapiens) (P62508 whole entry, looked up, the tested form may be a part): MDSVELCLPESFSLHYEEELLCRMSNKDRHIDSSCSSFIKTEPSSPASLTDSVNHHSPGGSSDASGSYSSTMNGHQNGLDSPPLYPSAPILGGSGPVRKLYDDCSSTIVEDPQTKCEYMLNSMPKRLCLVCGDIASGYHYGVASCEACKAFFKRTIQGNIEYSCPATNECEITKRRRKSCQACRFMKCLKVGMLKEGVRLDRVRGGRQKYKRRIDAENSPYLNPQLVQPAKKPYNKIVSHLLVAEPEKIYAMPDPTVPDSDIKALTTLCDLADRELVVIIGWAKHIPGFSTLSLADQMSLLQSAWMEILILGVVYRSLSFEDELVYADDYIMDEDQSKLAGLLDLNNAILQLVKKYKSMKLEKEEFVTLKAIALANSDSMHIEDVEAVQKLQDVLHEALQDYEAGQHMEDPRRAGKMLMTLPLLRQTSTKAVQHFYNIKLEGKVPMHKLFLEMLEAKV
Sequence of Cellular tumor antigen p53 (Homo sapiens) (P04637 whole entry, looked up, the tested form may be a part): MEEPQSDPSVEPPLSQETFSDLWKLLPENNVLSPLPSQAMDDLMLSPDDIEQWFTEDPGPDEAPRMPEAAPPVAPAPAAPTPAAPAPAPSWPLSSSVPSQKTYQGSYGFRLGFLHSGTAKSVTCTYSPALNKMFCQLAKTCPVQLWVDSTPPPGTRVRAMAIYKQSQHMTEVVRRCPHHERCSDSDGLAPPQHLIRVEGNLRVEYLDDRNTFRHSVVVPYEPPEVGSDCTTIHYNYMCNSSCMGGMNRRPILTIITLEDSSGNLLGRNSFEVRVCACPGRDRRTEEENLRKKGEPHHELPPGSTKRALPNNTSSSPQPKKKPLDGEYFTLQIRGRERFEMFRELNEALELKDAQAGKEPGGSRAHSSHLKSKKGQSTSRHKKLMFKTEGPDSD
Sequence of Transcriptional activator Myb (Homo sapiens) (P10242 whole entry, looked up): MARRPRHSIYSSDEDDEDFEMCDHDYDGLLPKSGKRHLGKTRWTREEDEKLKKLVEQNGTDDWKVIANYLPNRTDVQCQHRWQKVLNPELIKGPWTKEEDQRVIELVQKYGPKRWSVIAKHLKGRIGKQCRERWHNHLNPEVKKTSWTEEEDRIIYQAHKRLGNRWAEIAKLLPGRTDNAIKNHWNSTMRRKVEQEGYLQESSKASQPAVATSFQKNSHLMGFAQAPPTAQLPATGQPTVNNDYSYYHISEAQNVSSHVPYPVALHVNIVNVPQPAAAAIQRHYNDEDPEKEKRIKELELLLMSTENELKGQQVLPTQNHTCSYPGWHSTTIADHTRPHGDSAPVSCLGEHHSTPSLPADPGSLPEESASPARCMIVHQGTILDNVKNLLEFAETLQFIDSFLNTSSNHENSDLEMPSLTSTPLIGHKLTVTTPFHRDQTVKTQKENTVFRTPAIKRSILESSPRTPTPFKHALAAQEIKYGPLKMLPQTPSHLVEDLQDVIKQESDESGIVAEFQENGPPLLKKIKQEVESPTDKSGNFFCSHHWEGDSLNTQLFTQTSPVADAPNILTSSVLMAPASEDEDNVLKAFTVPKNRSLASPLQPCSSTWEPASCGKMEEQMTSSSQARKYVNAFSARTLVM
Sequence of Bile acid receptor (Homo sapiens) (Q96RI1 whole entry, looked up, the tested form may be a part): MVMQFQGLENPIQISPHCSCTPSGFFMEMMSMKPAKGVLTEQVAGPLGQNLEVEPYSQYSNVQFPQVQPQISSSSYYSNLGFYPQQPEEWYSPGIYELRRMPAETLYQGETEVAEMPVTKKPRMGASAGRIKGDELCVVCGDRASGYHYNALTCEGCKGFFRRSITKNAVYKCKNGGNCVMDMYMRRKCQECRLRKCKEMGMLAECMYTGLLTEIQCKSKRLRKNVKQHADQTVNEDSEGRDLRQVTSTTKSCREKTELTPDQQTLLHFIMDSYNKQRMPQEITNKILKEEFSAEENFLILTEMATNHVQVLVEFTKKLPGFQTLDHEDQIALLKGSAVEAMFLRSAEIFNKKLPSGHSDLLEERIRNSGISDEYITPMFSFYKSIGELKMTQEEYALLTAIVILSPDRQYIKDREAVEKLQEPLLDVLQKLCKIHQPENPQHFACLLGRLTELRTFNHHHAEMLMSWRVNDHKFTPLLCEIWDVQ

Turning to `Cc1c(F)c(F)c(COC(=O)C2C(/C=C(\Cl)C(F)(F)F)C2(C)C)c(F)c1F` (stereo not drawn), the call in [1], in test [2], in test [3], in test [4], in test [5] and in test [6] was inactive. Also, the outcome in test [7], in test [8], in test [9], in test [10], in [11] and in test [12] was inactive. For the same molecule, the result in test [13], in [14], in test [15] and in test [16] was inactive.

As to `CCCCC(CC)COC(=O)c1ccccc1C(=O)OCC(CC)CCCC` (stereo not drawn), the result in [1], in test [17], in test [3], in test [4], in test [18] and in test [5] was inactive. For the same molecule, the result in [6], in test [7], in [8], in test [9], in [10] and in test [11] was inactive. The molecule was called inactive in test [12], in test [13], in [14], in test [15] and in [16].

Take `CCc1nn(C)c(C(=O)NCc2ccc(C(C)(C)C)cc2)c1Cl`: the result in test [19], in test [1], in test [4], in test [18], in test [7] and in [8] was inactive. Besides, the call in [10] was inactive. Also, the AC50 in test [2] was 0.258 µM (active); in [3] it was 0.343 µM (active); in [9], 0.353 µM (active); in test [11] it was 0.709 µM (active); in [12], 214 nM (active); in test [13] it was 397 nM (active). Moreover, the values for the AC50 in test [14], in test [15] and in [16] were 1.9 µM (active), 20 µM (active) and 26.7 µM (active), respectively.

As for `CCOC(=O)CC(SP(=S)(OC)OC)C(=O)OCC` (stereo not drawn), the molecule was classed as inactive in [1], in test [2], in test [3], in test [4], in test [18] and in test [5]. Moreover, the molecule was called inactive in test [6], in test [7], in test [8], in [9], in test [10] and in test [11]. In addition, the result in test [14] and in test [15] was inactive. Moreover, the AC50 is 25.1 µM (active) and 19.6 µM (active) in test [12]; 133 µM (active) and 24 µM (active) in test [13]; 5.14 µM (active) in [16].

With `CCNc1nc(Cl)nc(NCC)n1`, the result in test [19], in test [1], in [2], in test [3], in [18] and in test [5] was inactive. Moreover, the result in test [7], in [8], in test [9], in test [10], in test [12] and in test [13] was inactive. The result in test [14], in test [15] and in test [16] was inactive.

As for `O=C(O)c1nc(Cl)ccc1Cl`, the call in test [1], in test [2], in test [3], in test [18], in test [5] and in [6] was inactive. Further, the result in [7], in [8], in test [9], in test [10], in test [12] and in test [13] was inactive. The molecule was called inactive in [14], in test [15] and in [16].

Consider `O=C(Nc1ccccc1)Nc1ccnc(Cl)c1`, for which the molecule was classed as inactive in [19], in [1], in test [2], in test [3], in [4] and in test [5]. Moreover, the molecule was called inactive in test [7], in test [8], in test [9], in test [10], in [14] and in [15]. Besides, the outcome in test [16] was inactive. Besides, the AC50 in [6] is 50 µM (active); in test [11] it was 30.1 µM (active); in test [12] it was 13700 nM (active); in test [13], 33500 nM (active).
